Measurements: PubChem BioAssay (EPA / NIEHS)
The source made the active and inactive calls. How the source made its calls: active means hit-call score of the fitted dose curve at least 0.9, where 1 is the maximum; inactive means score below 0.9.

assay: BSK_hDFCGF_Proliferation: Cell Proliferation Assessment in the BioMAP Diversity Plus: hDFCGF Assay (AID 2283059); settings: primary human foreskin fibroblasts;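 further: curves fitted for both rise and fall of signal versus DMSO baseline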
Procedure, shortened: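 Total protein read at 560 nm after 0.1% SRB staining of TCA-fixed human skin fibroblasts, […]. Activity is fitted in both directions relative to DMSO as baseline.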

Structure (SMILES) | AC50 | outcome
CN(C)C(=O)NC1(c2ccccc2)CCN(CC[C@@]2(c3ccc(F)c(F)c3)CN(C(=O)c3ccccc3)CCO2)CC1 | 14.2 µM (active) | –
CC(=O)S[C@H](C(=O)N[C@H]1Cc2ccccc2[C@H]2CCC[C@@H](C(=O)O)N2C1=O)C(C)C | – | inactive
CC(=O)OC1CC(C)OC(C)O1 (centres undefined) | – | inactive
O=C1CCCCC1 | – | inactive
Nc1nc(Cl)nc2c1ncn2[C@H]1C[C@H](O)[C@@H](CO)O1 | 0.147 µM (active) | –
Cc1c(C)c2c(c(C)c1O)CCC(C)(COc1ccc(CC3SC(=O)NC3=O)cc1)O2 (centres undefined) | 6.8 µM (active) | –
CCCCC(CC)COP(=O)(OCC(CC)CCCC)OCC(CC)CCCC (centres undefined) | 7.49 µM (active) | –
O=C(O)c1cccnc1 | – | inactive
O=C(O)CC(O)(CC(=O)O)C(=O)O | – | inactive
